Experimental data from PubChem BioAssay (NCI).
The panel holds about 83,000 compounds, 20% with a hit somewhere; the sample as a whole holds those more often.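 48-hour exposure, single concentration, 96-well plates; percent growth endpoint where 0 means no net growth. Active: below 10.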 Unmarked numbers belong to inactive results. Activity calls are given as the source filed them.

test system: A549/ATCC NSCLC; assay: NCI-60 one-dose screen, 48 h (100 = growth as untreated, 0 = no growth, -100 = all killed); conditions: 10 µM unless noted
Protocol: Growth inhibition of the A549/ATCC human Non-Small Cell Lung tumor cell line is measured as a screen for anti-cancer activity. Cells are grown in 96 well plates and exposed to the test compound for 48 hours. Compounds are tested at a single concentration, which is 10^-5 M for most compounds. The reported endpoint is percent growth (GI% or GIPRCNT), where numbers from 0 - 100% represent growth inhibition, and numbers from -100% - 0 represent cell death. For example, a value of 40 represents 60% growth inhibition. A value of 0 means no net growth occurred over the course of the experiment. A value of -40 indicates 40% of cells at the beginning of the experiment died by the end of the experiment. A value of -100 means all cells are dead at the end of the experiment.
NCI-60 Human Tumor Cell Lines Screen was performed using the standard one-dose NCI protocol, which is described in more detail at https://dtp.cancer.gov/discovery_development/nci-60/default.htm.
Compounds with GIPRCNT values below 10 were considered active. Activity score was based on GIPRCNT using the following formula: […]
Score is 0 for GIPRCNT values of 100 or above, 50 for GIPRCNT values of 0, and 100 for GIPRCNT values of -100.

| Compound | growth |
| --- | --- |
| O=C1c2ccccc2C(=O)c2c1ccc1[nH]c(CCl)nc21 | 43.8% |
| CCOc1ccc(Nc2ccnc3cc(Cl)ccc23)cc1 | 1.55% (active) |
| COc1ccc(CCN2C(=O)CCSC2=S)cc1 | 96.6% |
| COc1cc([C@@H]2NC(=O)NC(C)=C2C(=O)Nc2nc(-c3ccc(Cl)cc3)cs2)ccc1O | 97.1% |
| COc1ccc2c(c1)C=C1CSCC3=Cc4cc(OC)ccc4OC13O2 | 23.6% |
| O=C(COc1cc(O)c2c(=O)cc(-c3ccccc3)oc2c1)Nc1ccccc1 | 84.6% |
| COc1ccc(Cn2c(Br)c3c(c2-c2cc(OC)c(OC)c(OC)c2)CCc2sc(NC(=O)c4ccc(OC)cc4)nc2-3)cc1 | 94.2% |
| Clc1ccc(Nc2scc3[n+]2CCC3)cc1 | 92.4% |
| CC(C)CCOc1ccc(-c2n[nH]c(C(F)(F)F)c2-c2cncc(C#N)c2)c(O)c1 | 10.4% |
| Cc1ccc(NC2=CC(=O)C(=O)c3ccccc32)c(C)c1 | 5.75% (active) |
| Nc1ccc(-n2c(=O)oc3ccc(Cl)cc3c2=O)c(Cl)c1 | 6.26% (active) |
| CCN1CCN(c2cc(C)c3cc(NC(=O)c4ccc(OC)c(OC)c4)ccc3n2)CC1 | 33.3% |
| CCn1c(-c2nonc2Nc2ccc(OC)cc2)nc2ccccc21 | 93.5% |
| Nc1nc(-c2cnccn2)nn1-c1nc2ccccc2s1 | 92.7% |
| CCC1=C[C@@H]2CN(C1)Cc1c([nH]c3ccccc13)[C@@](C(=O)OC)(c1cc3c(cc1OC)N(C)[C@H]1[C@@](O)(C(=O)OC)[C@H](OC(C)=O)[C@]4(CC)[C@@H]5C[C@@H]5CN5CC[C@]31[C@@H]54)C2 | 13.9% |
| Cc1ccc2nc(NC(=O)CSC(=S)N3CCN(c4ccccc4)CC3)sc2c1 | 94.6% |
| CCN1C(=O)N(CC)C2Nn3c(s/c(=C4\C(=O)N(C(C)C)c5ccccc54)c3=O)=NC21 (stereo not given) | 30.4% |
| O=C(CCc1nnc2sc(Cc3ccccc3Cl)nn12)c1nc2ncccc2[nH]1 | 104% |
| OCCNc1nc(Nc2ccc(C3=NN(c4cc(Cl)cc(Cl)c4)C(c4ccc(C(F)(F)F)cc4)C3)cc2)nc(N2CCOCC2)n1 (stereo not given) | 59.2% |
| FC(F)(F)c1cccc(Nc2nc(-c3ccccc3)nc3ncccc23)c1 | 82.3% |

| Compound | growth |
| --- | --- |
| COc1ccc(-c2nsc3c2NC(=O)CC3c2cccc(OC)c2)cc1 (stereo not given) | 37.1% |
| COc1ccc(/C=C2\N=C(c3ccccc3)N(c3ccc(-c4nc5ccc(C)cc5s4)cc3)C2=O)cc1 | 70% |
| COC(=O)/C(CCC=C(C)C)=C1\[C@@H](OC(C)=O)C[C@@]2(C)[C@H]1C[C@@H](O)[C@H]1[C@@]3(C)CC[C@H](NC(=O)c4cnccn4)[C@@H](C)[C@@H]3CC[C@@]12C | 97.9% |
| COc1ccccc1CNC(=O)C1c2ccccc2C(=O)N(CC(C)C)C1c1cccs1 (stereo not given) | 60.7% |
| Clc1ccc(Oc2ccc(Nc3ncnc4onc(-c5ccccc5)c34)cc2)c(Cl)c1 | 91.2% |
| Brc1ccc(Oc2ccc(Nc3ncnc4onc(-c5ccccc5)c34)cc2)cc1 | 95.5% |
| COc1ccc(C2C3=C(COC3=O)N(CCO)c3cc4c(cc32)OCCO4)cc1 (stereo not given) | 76.6% |
| O=c1c(-c2nc3ccccc3[nH]2)cc2ccccc2n1Cc1cn(Cc2ccccc2Cl)nn1 | 15.4% |
| Oc1c(C(Nc2ccccn2)c2cccc(Oc3ccccc3)c2)ccc2cccnc12 (stereo not given) | -81.8% (active) |
| O=C(O)CCC(=O)c1ccc(C2CCCCCC2)cc1 | 99.6% |
| COc1cc(/C=C2\CN(C)C/C(=C\c3cc(CN4CCCC4)c(O)c(OC)c3)C2=O)cc(CN2CCCC2)c1O | 85.6% |
| O=c1oc2ccc(Br)cc2c(=O)n1-c1ccc(Cl)cc1F | 8.23% (active) |
| CC[C@]1(O)C[C@@H]2CN(CCc3c([nH]c4ccccc34)[C@@](C(=O)OC)(c3cc4c(cc3OC)N(C)[C@H]3[C@@](O)(C(=O)OC)[C@H](OC(=O)CCCBr)[C@]5(CC)C=CCN6CC[C@]43[C@@H]65)C2)C1 | 15.2% |
| O=C(CCc1nnc2sc(COc3ccccc3)nn12)c1nc2ncccc2[nH]1 | 107% |
| CCN1C(=O)N(CC)C2C1NN=c1s/c(=C3\C(=O)N(C(C)C)c4ccccc43)c(=O)n12 (stereo not given) | 16.5% |
| O=C1NC(=O)C(=Cc2cn(Cc3cn(Cc4ccc(Cl)cc4Cl)nn3)c3ccccc23)C(=O)N1 | 101% |
| C1CCN(c2nc(N3CCCCC3)nc(N3CCOCC3)n2)CC1 | 87% |
| CC(=O)c1ccc(Cc2ccc(C(C)=O)s2)s1 | 105% |
| CC1(O)COCCCCOc2c(CN)cccc2NC(=O)c2nc(cnc2N)-c2ccc(cc2)S(=O)(=O)C(C)(C)C1 (stereo not given) | -52.8% (active) |
| CCCSC1=NC2C(N(CC)C(=O)N2CC)N1/N=C/C=C/c1ccccc1[N+](=O)[O-] (stereo not given) | 35.8% |
